# Reference: PubChem BioAssay (EPA / NIEHS)
# Inconclusive results are not listed. Active and inactive are the calls of the source. How the source made its calls, unless noted: active means hit-call score of the fitted dose curve at least 0.9, where 1 is the maximum; inconclusive means response in the unintended direction; inactive means score below 0.9.
# Assays:
# [1] = molecular target: Cellular tumor antigen p53 (Homo sapiens) (UniProt P04637); experiment: TOX21_p53_BLA_p3_ratio: Tox21 HCT-116 p53 Agonism Beta-lactamase Assay, Ratio, Phase 3 (AID 2283596)
# Summary of the method: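 Cells were seeded at 4000/well, rested 5 h at 37C, then dosed with DMSO compound solutions (217-fold dilution) for 16 h. CCF4-AM substrate was loaded for 2 h at room temperature, and the 460/530 nm emission ratio was fitted for gain of signal versus DMSO.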
# [2] = TOX21_p53_BLA_p4_viability: Viability Assessment in the Tox21 HCT-116 p53 Agonism Beta-lactamase Assay, Phase 4 (AID 2283597);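 further: hits lower the luminescence signal meaning cytotoxicity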
# Summary of the method: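 Cytotoxicity as reduced cellular ATP (CellTiter-Glo luminescence, 30 min room temperature), measured in the same wells following the CCF4 FRET p53 reading. Human HCT-116 cells received compounds in DMSO (217-fold dilution) for 16 h.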
# [3] = TOX21_p53_BLA_p5_viability: Viability Assessment in the Tox21 HCT-116 p53 Agonism Beta-lactamase Assay, Phase 5 (AID 2283600)
# Summary of the method: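 Viability came from CellTiter-Glo ATP luminescence, read after 30 min at room temperature. Before this, HCT-116 p53-bla cells (4000/well) had 16 hours of compound exposure at 37C, with DMSO stocks diluted 217-fold on transfer.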
# [4] = molecular target: Cellular tumor antigen p53 (Homo sapiens) (UniProt P04637); experiment: TOX21_p53_BLA_p4_ratio: Tox21 HCT-116 p53 Agonism Beta-lactamase Assay, Ratio, Phase 4 (AID 2283601)
# Summary of the method: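 HCT-116 p53 beta-lactamase reporter cells (4000/well) preincubated 5 h, then compound (217-fold dilution of DMSO stock) for 16 h at 37C. CCF4-AM substrate added 2 h at room temperature; 460/530 nm emission ratio fitted upward versus DMSO.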
# [5] = molecular target: Cellular tumor antigen p53 (Homo sapiens) (UniProt P04637); experiment: TOX21_p53_BLA_p5_ratio: Tox21 HCT-116 p53 Agonism Beta-lactamase Assay, Ratio, Phase 5 (AID 2283599)
# Summary of the method: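 HCT-116 p53-bla cells (4000/well) plated 5 h, dosed with compound (217-fold DMSO dilution) for 16 h at 37 C; CCF4-AM substrate 2 h at room temperature. Activity is the 460/530 nm emission ratio (405 nm excitation), fitted in gain-of-signal direction versus DMSO.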
# [6] = TOX21_p53_BLA_p3_viability: Viability Assessment in the Tox21 HCT-116 p53 Agonism Beta-lactamase Assay, Phase 3 (AID 2283593);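 further: cells exposed to compound for 16 h before reading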
# Summary of the method: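 HCT116 cells, 4000/well, dosed 5 h after plating by pin transfer (217-fold dilution from DMSO stock) and incubated 16 h at 37C, 5% CO2. Viability read as ATP luminescence with CellTiter-Glo after 30 min at room temperature.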
# [7] = tested on: Thyroperoxidase (TPO), gene 54314; experiment: CCTE_Simmons_AUR_rTPO: CCTE's Amplex UltraRed Assay for Thyroperoxidase (TPO) Inhibition, Simmons Lab (AID 2283662)
# Summary of the method: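 Rat thyroid microsomes (5 ug protein) with 25 uM Amplex UltraRed and 300 uM H2O2 in 200 mM phosphate buffer, 30 min at 37C in dark; fluorescence 544/590 nm. Eight concentrations, 5 nM–87.5 uM final, 0.5% DMSO, triplicate biological replicates.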
# [8] = CCTE_Simmons_CellTiterGLO_HEK293T: Viability Assessment in CCTE's Assays for Thyroperoxidase (TPO) Inhibition, Simmons Lab (AID 2283665)
# Summary of the method: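 ATP depletion measured in HEK293T cells after 24 h dosing (8 concentrations, 5 nM–87.5 uM final; DMSO 0.5%) using CellTiter-Glo luminescence; curves fit for loss of signal against DMSO baseline.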
# [9] = molecular target: Luciferin 4-monooxygenase (Photinus pyralis) (UniProt P08659); experiment: CCTE_Simmons_QuantiLum_inhib_2: CCTE's Firefly Luciferase Inhibition Assay, Simmons Lab (AID 2283767);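 on AC50: potency for inhibitors that lower luciferase luminescence relative to DMSO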
# Summary of the method: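 Eight-point titrations of each chemical, 5 nM–87.5 uM final in 0.5% DMSO, were run in three biological replicates against recombinant luciferase for 30 min at 37C. Bioluminescence signal loss, read on reagent injection, gave the inhibition endpoint.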
# [10] = CCTE_Harrill_HTTr_Viability_MCF7: CCTE's 6-hour Cell Viability Assessment for the High-Throughput Transcriptomics (HTTr) Platform, in MCF-7 cells cultured in DMEM + 10% fetal bovine serum, Harrill Lab (AID 2284010; active means hit-call score of the fitted dose curve at least 0.9, where 1 is the maximum; inactive means score below 0.9)
# Summary of the method: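 Eight-point concentration series, six-hour exposure. Propidium iodide exclusion imaged to assess membrane integrity as a cytotoxicity readout; bidirectional fitting was done with DMSO as negative control and activity baseline.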
# [11] = CCTE_Harrill_HTTr_Apoptosis_MCF7: CCTE's 6-hour Apoptosis Assessment for the High-Throughput Transcriptomics (HTTr) Platform, in MCF-7 cells cultured in DMEM + 10% fetal bovine serum, Harrill Lab (AID 2284011; active means hit-call score of the fitted dose curve at least 0.9, where 1 is the maximum; inactive means score below 0.9)
# Summary of the method: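 High-content imaging of CellEvent Caspase 3/7 Green signal follows a six-hour exposure, with eight concentrations per chemical. MCF-7 cells grown in DMEM plus 10% fetal bovine serum; activity fitted in both directions against DMSO.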
# [12] = CCTE_Harrill_HTTr_CellCount_MCF7: CCTE's Cell Proliferation Assessment for the High-Throughput Transcriptomics (HTTr) Platform, Harrill Lab (AID 2284012);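 further: count of Hoechst-stained nuclei per well by high-content imaging in MCF-7 cells; cells exposed to compound for six hours; intended direction is loss of nuclei count meaning fewer cells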
# Summary of the method: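 For this full-screen endpoint, MCF-7 cultures received eight compound dilutions for six hours. Well nuclei counts from Hoechst imaging were analyzed relative to DMSO.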
# Chain of Cellular tumor antigen p53 (Homo sapiens) (P04637 whole entry, looked up): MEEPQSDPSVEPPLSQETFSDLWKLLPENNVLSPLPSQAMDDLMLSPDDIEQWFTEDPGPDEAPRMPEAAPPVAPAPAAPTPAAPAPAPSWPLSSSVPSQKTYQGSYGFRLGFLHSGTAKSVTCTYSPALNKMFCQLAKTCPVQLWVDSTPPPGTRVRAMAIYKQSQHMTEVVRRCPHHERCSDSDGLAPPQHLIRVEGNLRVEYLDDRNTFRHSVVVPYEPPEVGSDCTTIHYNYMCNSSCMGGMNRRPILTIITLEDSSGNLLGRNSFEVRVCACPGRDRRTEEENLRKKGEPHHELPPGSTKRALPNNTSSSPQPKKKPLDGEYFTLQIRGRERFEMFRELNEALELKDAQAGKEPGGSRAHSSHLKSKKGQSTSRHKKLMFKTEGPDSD
# Chain of Luciferin 4-monooxygenase (Photinus pyralis) (P08659 whole entry, looked up): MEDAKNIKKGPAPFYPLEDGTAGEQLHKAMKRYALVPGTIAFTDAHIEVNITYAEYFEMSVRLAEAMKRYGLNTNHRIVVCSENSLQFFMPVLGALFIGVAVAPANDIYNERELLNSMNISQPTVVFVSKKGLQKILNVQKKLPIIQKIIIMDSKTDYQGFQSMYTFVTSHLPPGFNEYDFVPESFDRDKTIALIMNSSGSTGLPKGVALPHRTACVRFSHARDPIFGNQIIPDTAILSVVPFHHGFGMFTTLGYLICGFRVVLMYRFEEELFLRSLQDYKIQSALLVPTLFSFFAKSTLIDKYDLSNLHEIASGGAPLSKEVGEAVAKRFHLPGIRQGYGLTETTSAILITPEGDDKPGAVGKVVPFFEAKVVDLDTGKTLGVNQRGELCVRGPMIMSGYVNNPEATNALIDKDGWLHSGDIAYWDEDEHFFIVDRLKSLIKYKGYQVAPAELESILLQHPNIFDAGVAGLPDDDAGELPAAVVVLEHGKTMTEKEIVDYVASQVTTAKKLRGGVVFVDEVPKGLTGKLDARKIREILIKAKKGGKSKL
smiles,measurement,setting,value
COc1ccc2c3c1O[C@H]1[C@H](O)CC[C@H]4[C@@H](C2)N(C)CC[C@@]341,outcome,[1],inactive
same,outcome,[2],inactive
same,outcome,[3],inactive
same,outcome,[4],inactive
CCCCCCCCCC(=O)O[C@H]1CC[C@H]2[C@@H]3CCC4=CC(=O)CC[C@@H]4[C@H]3CC[C@]12C,outcome,[1],inactive
same,outcome,[4],inactive
CCNCC(O)c1cccc(O)c1 (stereo unspecified),outcome,[1],inactive
same,outcome,[5],inactive
same,outcome,[3],inactive
same,outcome,[4],inactive
CC(Cc1ccccc1)NC=O (stereo unspecified),outcome,[1],inactive
same,outcome,[2],inactive
same,outcome,[5],inactive
same,outcome,[3],inactive
same,outcome,[4],inactive
CCCCC1C(=O)NC(=O)N(C2CCCCC2)C1=O (stereo unspecified),outcome,[6],inactive
same,outcome,[2],inactive
same,outcome,[5],inactive
same,outcome,[3],inactive
same,outcome,[4],inactive
CCCN1CCC[C@@H]2Cc3[nH]ncc3C[C@H]21,outcome,[3],inactive
same,outcome,[4],inactive
Cc1ccc2cc3c(ccc4ccccc43)c3c2c1CC3,outcome,[7],inactive
same,outcome,[8],inactive
same,AC50,[9],263 nM (active)
same,outcome,[10],inactive
same,outcome,[11],inactive
O=C=NC1CCCCC1,outcome,[2],inactive
same,outcome,[5],inactive
same,outcome,[3],inactive
same,outcome,[4],inactive
C[N+]1(CCF)[C@@H]2CC[C@H]1CC(OC(=O)C(O)(c1ccccc1)c1ccccc1)C2 (stereo partly specified),outcome,[2],inactive
NC1CCC(CC2CCC(N)CC2)CC1 (stereo unspecified),outcome,[5],inactive
O=C1Nc2ccc(Cl)cc2C(c2ccccc2Cl)=NC1O (stereo unspecified),outcome,[3],inactive
same,outcome,[4],inactive
ClC(Cl)C(Cl)Cl,outcome,[5],inactive
same,outcome,[4],inactive
CC(=O)[C@@]1(O)CC[C@H]2[C@@H]3CCC4=CC(=O)CC[C@]4(C)C3(F)[C@@H](O)C[C@@]21C (stereo partly specified),outcome,[2],inactive
same,outcome,[3],inactive
C[C@@H](Cc1ccccc1)N(C)C,outcome,[2],inactive
same,outcome,[5],inactive
same,outcome,[3],inactive
same,outcome,[4],inactive
O=P(Cl)(Cl)Cl,outcome,[5],inactive
same,outcome,[3],inactive
same,outcome,[4],inactive
CCC(C)Br (stereo unspecified),outcome,[2],inactive
same,outcome,[5],inactive
same,outcome,[3],inactive
same,outcome,[4],inactive
CCN(CC)CCc1c[nH]c2ccccc12,outcome,[4],inactive
COc1ccc2c3c1O[C@H]1[C@@H](O)C=C[C@H]4[C@@H](C2)N(C)CC[C@@]341,outcome,[2],inactive
same,outcome,[10],inactive
same,outcome,[11],inactive
same,outcome,[12],inactive
CCN(CC)CCN1C(=O)CN=C(c2ccccc2F)c2cc(Cl)ccc21,outcome,[2],inactive
same,outcome,[3],inactive
CC1(C)S[C@@H]2[C@H](N)C(=O)N2[C@H]1C(=O)O,outcome,[2],inactive
same,outcome,[5],inactive
same,outcome,[3],inactive
same,outcome,[4],inactive
CCCC(C)(COC(N)=O)COC(=O)NC1CC1 (stereo unspecified),outcome,[5],inactive
same,outcome,[3],inactive
same,outcome,[4],inactive
COc1ccc2[nH]cc(CCN(C(C)C)C(C)C)c2c1,outcome,[5],inactive
same,outcome,[4],inactive
CN=C=O,outcome,[4],inactive
CN(CCO)CCO,outcome,[3],inactive
same,outcome,[4],inactive
CCc1cc(OC)c(C[C@H](C)N)cc1OC,outcome,[2],inactive
same,outcome,[5],inactive
same,outcome,[3],inactive
same,outcome,[4],inactive
COc1ccn(C)c(=O)c1C#N,outcome,[7],inactive
same,outcome,[9],inactive
NC(=O)OCCCc1ccccc1,outcome,[5],inactive
same,outcome,[3],inactive
same,outcome,[4],inactive
C[C@@H]1[C@H]2Cc3ccc(O)cc3[C@]1(C)CCN2C,outcome,[2],inactive
same,outcome,[3],inactive
CCN[C@@H](C)Cc1ccccc1,outcome,[2],inactive
